Measured values: PMC5540273 (PLoS ONE, 2017)

Columns and labels:
Conditions in all cases: concentration: 1 μM, replicates: in singlicate; n = 1
PDPK1 = system: PDPK1
PFTAIRE2 = system: PFTAIRE2
PFTK1 = system: T1, PFTK1
T1 construct: gene CDK14

PHKG1 = system: PHKG1
PHKG2 = system: PHKG2
PIK3C2B = system: PIK3C2B
PIK3C2G = system: PIK3C2G
PIK3CA = system: PIK3CA
PIK3CB = system: PIK3CB
PIK3CD = system: PIK3CD
PIK3CG = system: PIK3CG
PIK4CB = system: T2, PIK4CB
T2 construct: gene PI4KB

PIKFYVE = system: PIKFYVE
PIM1 = system: PIM1
PIM2 = system: PIM2
PIM3 = system: PIM3
PIP5K1A = system: PIP5K1A
PIP5K1C = system: PIP5K1C
PIP5K2B = system: PIP5K2B
PIP5K2C = system: T3, PIP5K2C
T3 construct: gene PIP4K2C
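Note: KINOMEscan kinase panel screen.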

CCC(=O)c1c(-c2ccccc2)c2cc(Cl)ccc2c(=O)n1Cc1cc(S(C)(=O)=O)n(CC(N)=O)n1
%Inh (PDPK1): 31%
%Inh (PFTAIRE2): 0%
%Inh (PFTK1): 11%
%Inh (PHKG1): 0%
%Inh (PHKG2): 0%
%Inh (PIK3C2B): 0%
%Inh (PIK3C2G): 0%
%Inh (PIK3CA): 0%
%Inh (PIK3CB): 0%
%Inh (PIK3CD): 0%
%Inh (PIK3CG): 0%
%Inh (PIK4CB): 0%
%Inh (PIKFYVE): 17%
%Inh (PIM1): 18%
%Inh (PIM2): 2%
%Inh (PIM3): 9%
%Inh (PIP5K1A): 0%
%Inh (PIP5K1C): 33%
%Inh (PIP5K2B): 8%
%Inh (PIP5K2C): 19%

Cl.NS(=O)(=O)c1cccc(Nc2cc(-c3ccc(F)cc3)n[nH]2)c1 [GW824645]
%Inh (PDPK1): 0%
%Inh (PFTAIRE2): 24%
%Inh (PFTK1): 9%
%Inh (PHKG1): 0%
%Inh (PHKG2): 0%
%Inh (PIK3C2B): 0%
%Inh (PIK3C2G): 0%
%Inh (PIK3CA): 11%
%Inh (PIK3CB): 0%
%Inh (PIK3CD): 0%
%Inh (PIK3CG): 0%
%Inh (PIK4CB): 26%
%Inh (PIKFYVE): 0%
%Inh (PIM1): 0%
%Inh (PIM2): 8%
%Inh (PIM3): 0%
%Inh (PIP5K1A): 3%
%Inh (PIP5K1C): 59%
%Inh (PIP5K2B): 0%
%Inh (PIP5K2C): 0%

Cc1cccc(-c2nc(Nc3ccc4c(cnn4C)c3)c3ccccc3n2)n1 [GW876731]
%Inh (PDPK1): 37%
%Inh (PFTAIRE2): 10%
%Inh (PFTK1): 22%
%Inh (PHKG1): 0%
%Inh (PHKG2): 0%
%Inh (PIK3C2B): 0%
%Inh (PIK3C2G): 44%
%Inh (PIK3CA): 0%
%Inh (PIK3CB): 3%
%Inh (PIK3CD): 61%
%Inh (PIK3CG): 0%
%Inh (PIK4CB): 26%
%Inh (PIKFYVE): 91.5%
%Inh (PIM1): 8%
%Inh (PIM2): 1%
%Inh (PIM3): 21%
%Inh (PIP5K1A): 0%
%Inh (PIP5K1C): 0%
%Inh (PIP5K2B): 0%
%Inh (PIP5K2C): 0%

O=C1NC(=O)C(c2ccccc2)=C1Nc1cccc(O)c1 [SB-390534]
%Inh (PDPK1): 0%
%Inh (PFTAIRE2): 10%
%Inh (PFTK1): 0%
%Inh (PHKG1): 0%
%Inh (PHKG2): 0%
%Inh (PIK3C2B): 2%
%Inh (PIK3C2G): 4%
%Inh (PIK3CA): 0%
%Inh (PIK3CB): 0%
%Inh (PIK3CD): 0%
%Inh (PIK3CG): 5%
%Inh (PIK4CB): 22%
%Inh (PIKFYVE): 0%
%Inh (PIM1): 0%
%Inh (PIM2): 0%
%Inh (PIM3): 0%
%Inh (PIP5K1A): 5%
%Inh (PIP5K1C): 0%
%Inh (PIP5K2B): 13%
%Inh (PIP5K2C): 0%

COc1cc2ncn(-c3cc(OCc4ccc(S(C)(=O)=O)cc4)c(C(N)=O)s3)c2cc1OC [GW869979]
%Inh (PDPK1): 0%
%Inh (PFTAIRE2): 0%
%Inh (PFTK1): 0%
%Inh (PHKG1): 10%
%Inh (PHKG2): 0%
%Inh (PIK3C2B): 0%
%Inh (PIK3C2G): 29%
%Inh (PIK3CA): 0%
%Inh (PIK3CB): 30%
%Inh (PIK3CD): 16%
%Inh (PIK3CG): 26%
%Inh (PIK4CB): 18%
%Inh (PIKFYVE): 14%
%Inh (PIM1): 0%
%Inh (PIM2): 0%
%Inh (PIM3): 0%
%Inh (PIP5K1A): 0%
%Inh (PIP5K1C): 39%
%Inh (PIP5K2B): 16%
%Inh (PIP5K2C): 0%

O=c1cc(N2CCOCC2)nc2n(Cc3ccc(F)c(Cl)c3)ccn12 [GSK2297099]
%Inh (PDPK1): 0%
%Inh (PFTAIRE2): 62%
%Inh (PFTK1): 14%
%Inh (PHKG1): 0%
%Inh (PHKG2): 0%
%Inh (PIK3C2B): 31%
%Inh (PIK3C2G): 0%
%Inh (PIK3CA): 11%
%Inh (PIK3CB): 96.2%
%Inh (PIK3CD): 75%
%Inh (PIK3CG): 23%
%Inh (PIK4CB): 20%
%Inh (PIKFYVE): 0%
%Inh (PIM1): 11%
%Inh (PIM2): 0%
%Inh (PIM3): 19%
%Inh (PIP5K1A): 0%
%Inh (PIP5K1C): 0%
%Inh (PIP5K2B): 0%
%Inh (PIP5K2C): 0%

CCc1nc(-c2cccc(C)c2)c(-c2ccncc2)s1
%Inh (PDPK1): 1%
%Inh (PFTAIRE2): 0%
%Inh (PFTK1): 14%
%Inh (PHKG1): 0%
%Inh (PHKG2): 9%
%Inh (PIK3C2B): 0%
%Inh (PIK3C2G): 3%
%Inh (PIK3CA): 0%
%Inh (PIK3CB): 4%
%Inh (PIK3CD): 0%
%Inh (PIK3CG): 0%
%Inh (PIK4CB): 0%
%Inh (PIKFYVE): 39%
%Inh (PIM1): 17%
%Inh (PIM2): 0%
%Inh (PIM3): 29%
%Inh (PIP5K1A): 0%
%Inh (PIP5K1C): 36%
%Inh (PIP5K2B): 19%
%Inh (PIP5K2C): 25%

CC(C)(C)c1ccc(C(=O)Nc2cn3cc(-c4ccccc4)ccc3n2)cc1
%Inh (PDPK1): 0%
%Inh (PFTAIRE2): 0%
%Inh (PFTK1): 0%
%Inh (PHKG1): 4%
%Inh (PHKG2): 2%
%Inh (PIK3C2B): 0%
%Inh (PIK3C2G): 0%
%Inh (PIK3CA): 0%
%Inh (PIK3CB): 14%
%Inh (PIK3CD): 0%
%Inh (PIK3CG): 0%
%Inh (PIK4CB): 0%
%Inh (PIKFYVE): 27%
%Inh (PIM1): 30%
%Inh (PIM2): 0%
%Inh (PIM3): 19%
%Inh (PIP5K1A): 0%
%Inh (PIP5K1C): 32%
%Inh (PIP5K2B): 6%
%Inh (PIP5K2C): 54%

O=C(Nc1n[nH]c2nc(-c3ccccc3)c(Cl)cc12)C1CC1 [SB-734909]
%Inh (PDPK1): 0%
%Inh (PFTAIRE2): 0%
%Inh (PFTK1): 6%
%Inh (PHKG1): 0%
%Inh (PHKG2): 7%
%Inh (PIK3C2B): 35%
%Inh (PIK3C2G): 10%
%Inh (PIK3CA): 12%
%Inh (PIK3CB): 13%
%Inh (PIK3CD): 17%
%Inh (PIK3CG): 45%
%Inh (PIK4CB): 2%
%Inh (PIKFYVE): 0%
%Inh (PIM1): 0%
%Inh (PIM2): 3%
%Inh (PIM3): 1%
%Inh (PIP5K1A): 8%
%Inh (PIP5K1C): 38%
%Inh (PIP5K2B): 13%
%Inh (PIP5K2C): 14%

OCCCNc1nccc(-c2c(-c3cccc(C(F)(F)F)c3)nn3cc(C(F)(F)F)ccc23)n1 [GW630813]
%Inh (PDPK1): 0%
%Inh (PFTAIRE2): 1%
%Inh (PFTK1): 18%
%Inh (PHKG1): 0%
%Inh (PHKG2): 5%
%Inh (PIK3C2B): 0%
%Inh (PIK3C2G): 0%
%Inh (PIK3CA): 0%
%Inh (PIK3CB): 0%
%Inh (PIK3CD): 0%
%Inh (PIK3CG): 0%
%Inh (PIK4CB): 0%
%Inh (PIKFYVE): 0%
%Inh (PIM1): 9%
%Inh (PIM2): 0%
%Inh (PIM3): 0%
%Inh (PIP5K1A): 30%
%Inh (PIP5K1C): 66%
%Inh (PIP5K2B): 2%
%Inh (PIP5K2C): 38%

COc1cc2ncn(-c3cc(OCc4ccncc4)c(C(N)=O)s3)c2cc1OC [GSK336313]
%Inh (PDPK1): 0%
%Inh (PFTAIRE2): 27%
%Inh (PFTK1): 16%
%Inh (PHKG1): 0%
%Inh (PHKG2): 0%
%Inh (PIK3C2B): 0%
%Inh (PIK3C2G): 0%
%Inh (PIK3CA): 1%
%Inh (PIK3CB): 0%
%Inh (PIK3CD): 0%
%Inh (PIK3CG): 12%
%Inh (PIK4CB): 0%
%Inh (PIKFYVE): 0%
%Inh (PIM1): 0%
%Inh (PIM2): 0%
%Inh (PIM3): 0%
%Inh (PIP5K1A): 0%
%Inh (PIP5K1C): 30%
%Inh (PIP5K2B): 22%
%Inh (PIP5K2C): 0%
